Screening results deposited in PubChem by National Center for Advancing Translational Sciences (NCATS).
Only some compounds are listed: those with a hit (about 2.4% of all), similar ones and a draw of the others.
D2 antagonist = HTS Assay for Allosteric Antagonists of the Human D2 Dopamine Receptor: Primary Screen for Antagonists. D(2) dopamine receptor (Homo sapiens), P14416. HEK293 TREx D2 cells, calcium flux, dopamine EC80. hit rate 2% among 340,000. AID 485344, 2010. inhibition, % at 10 µM; in the data active = inhibition above about 30%; inactive = below that, where a call was filed; also: 0% is about no effect
Target sequence (P14416 whole entry, looked up): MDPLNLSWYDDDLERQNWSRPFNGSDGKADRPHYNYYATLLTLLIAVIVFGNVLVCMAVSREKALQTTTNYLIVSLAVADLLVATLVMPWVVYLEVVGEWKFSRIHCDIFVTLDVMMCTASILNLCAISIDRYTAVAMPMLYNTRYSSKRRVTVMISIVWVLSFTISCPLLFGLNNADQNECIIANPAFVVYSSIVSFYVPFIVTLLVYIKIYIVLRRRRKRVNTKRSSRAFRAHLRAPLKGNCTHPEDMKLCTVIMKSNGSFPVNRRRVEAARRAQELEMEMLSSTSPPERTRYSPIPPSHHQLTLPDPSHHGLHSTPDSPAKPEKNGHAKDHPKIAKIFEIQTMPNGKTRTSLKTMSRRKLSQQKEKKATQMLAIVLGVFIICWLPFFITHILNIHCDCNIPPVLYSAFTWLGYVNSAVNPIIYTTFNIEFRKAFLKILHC
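Dopamine at EC80 is the agonist stimulus; test compounds precede it by 180 s. Calcium flux read kinetically in a force-coupled, inducible HEK293 T-REx D2 cell line.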
D2 ag-1 = Beta-Arrestin HTS for Positive Allosteric Modulators of the Human D2 Dopamine Receptor: Agonists. DiscoveRx PathHunter D2 beta-arrestin, luminescence, 90 min; 100% = 57 uM dopamine signal. activation, % (no concentration beside the values). hit rate 0.084% among 360,000; in the data active = activation above about 40%
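DiscoveRx PathHunter D2 beta-arrestin cells (2,100/well) attached overnight, then compound-stimulated 90 min at 37 C in HBSS/10 mM HEPES/0.1% Tween-20 buffer; beta-galactosidase complementation read by luminescence after 1 h at ambient temperature. Dopamine 57 uM final (EC100) as control.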
D2 PAM-1 = HTS Assay for Positive Allosteric Modulators of the Human D2 Dopamine Receptor: Primary Screen for Potentiators | D(2) dopamine receptor (Homo sapiens), P14416 | HEK293 T-REx D2, calcium flux, EC20 dopamine potentiation | potentiation, % at 10 µM | hit rate 0.34% among 340,000 | AID 485347, 2010;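 active = potentiation over 3 SD above the plate norm, cut at about 30% in these data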; also: 0% is about no effect
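Potentiation of an EC20 dopamine calcium response is measured in a force-coupled, tetracycline-inducible Hek293 Trex D2 line. Compound-only kinetic reads over 180 s flag agonists before dopamine addition.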
D2 PAM-2 = Beta-Arrestin HTS for Positive Allosteric Modulators of the Human D2 Dopamine Receptor: Potentiators; D(2) dopamine receptor (Homo sapiens), P14416; potentiation, % (test concentration not listed); hit rate 0.23% among 360,000; DiscoveRx D2 beta-arrestin cells, luminescence, 90 min; 100% = 57 uM dopamine signal; in the data active = potentiation above about 50%
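PathHunter beta-arrestin assay in DiscoveRx D2 cells. Compounds were added with an EC20 of dopamine (50 nM final) for 90 min at 37 deg C. Luminescence was read 1 h after detection reagent, with 57 uM dopamine as the EC100 control.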
D2 ag-2 = HTS Assay for Allosteric Agonists of the Human D2 Dopamine Receptor: Primary Screen for Agonists | D(2) dopamine receptor (Homo sapiens), P14416 | HEK293 T-REx D2 cells, calcium flux agonist mode | activation, % at 2 µM | hit rate 0.53% among 340,000 | AID 485358, 2010;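 active = activation over 3 SD above normal in the single-dose calcium agonist read, cut at about 30% in these data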; also: 0% is about no effect
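Agonism is scored from calcium flux in a force-coupled, inducible HEK293 cell line expressing D2, read kinetically for 180 s after compound addition against dopamine controls.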
* = called active by the depositor; . = no result shown; ! = not active in a repeat.

SMILES	D2 antagonist	D2 ag-1	D2 PAM-1	D2 PAM-2	D2 ag-2
COc1ccc(-n2cnc3cc(C(=O)NCCC4=CCCCC4)ccc32)cc1	.	.	5	.	1
CCc1nn2c(=O)c(S(=O)(=O)Nc3ccc(OC)c(Cl)c3)c(C)nc2s1	.	.	-2	.	1
COc1ccc(-c2cc(C(=O)NC(C)c3ccccn3)c3ccccc3n2)cc1OC (centres undefined)	-29	12	44*	6	0
CCCSc1nnc2n(Cc3ccccc3)c(=O)c3c4c(sc3n12)CCC4	.	.	-2	.	.
O=C(CC[C@H]1O[C@@H](n2ccc(=O)[nH]c2=O)[C@H](O)[C@@H]1O)NCC(c1ccccc1)c1ccccc1	.	-7	.	-9	.
Cc1ccc(C(=O)Nc2cc(Cl)ccc2N2CCCCC2)s1	32*	0	-4	-2	1
N#C/C(=C\C=C\c1ccccc1)C(=O)NCc1ccco1	37*	-2	-5	5	-1
Clc1ccccc1OCCN1CCCCC1	44*	-4	-33	-37	1
CCOc1ccccc1NC(=O)NCc1ccccc1	42*	-2	-21	-11	-1
COc1cccc(C(C(=O)NC2CCCCC2)N(Cc2ccco2)C(=O)c2ccccn2)c1 (centres undefined)	34*	0	-19	4	4
CCn1c(=O)c2cc(C(=O)NCc3ccc(F)cc3Cl)sc2c2ccccc21	.	.	3	.	0
Cn1c(SCc2ccc(F)cc2)nc2ccc(C(=O)NCc3cccc(Cl)c3)cc21	.	.	0	.	1
COc1ccccc1CNS(=O)(=O)c1c(C(=O)N2CCCC2)c(C)n(C)c1C	-25	-1	-7	-23	1
CCOC(=O)CSc1nnc(CNC(=O)c2cccc(C)c2)n1-c1ccccc1OC	.	0	-3	-1	.
Cc1ccc(-n2c(=O)cc(N3CCN(c4ccccc4Cl)CC3)[nH]c2=O)cc1	.	.	9	.	.
O=[N+]([O-])c1c(Nc2ccc(O)cc2)cc(Cl)c2nonc12	37*	0	-4	-68	7
Cc1ccccc1NC(=O)C1(C)Cc2ccccc2C(=O)O1 (centres undefined)	-10	-2	33*	-6	2
COc1ccc([N+](=O)[O-])cc1NCc1cccnc1	-8	-2	11	-10	-1
Cc1ccc(C2(C)NC(=O)N(CC(=O)Nc3ccc(S(=O)(=O)Nc4nccs4)cc3)C2=O)cc1 (centres undefined)	-1	3	31*	4	-1
O=c1c2ccccc2n2nnnc2n1-c1ccccc1	13	-2	32*	-8	1
Cc1ccc(CNC(=O)CCS(=O)(=O)c2ccc3c(c2)oc(=O)n3C)cc1	30*	2	7	4	-1
COc1cc(-c2cc(C(=O)Nc3ccccc3N3CCOCC3)c3ccccc3n2)cc(OC)c1OC	-24	-5	33*	24	0
COC(=O)c1ccc(NC(=O)c2nn(C)c3c2CS(=O)(=O)c2ccccc2-3)cc1	.	.	5	.	2
O=c1c(O)c(-c2cccs2)oc2ccccc12	-29	2	1	6	42*
COc1ccc(NC(=O)CSc2nc(O)cc(=O)n2-c2ccc(OC)cc2)cc1	7	5	40*	6	0
CC(C)(C)c1ccc(C(=O)CSc2n[nH]c(=O)[nH]c2=O)cc1	31*	-3	-8	-1	0
COc1ccccc1N1CCN(CCCCN2C(=O)C3CCCN3C2=O)CC1 (centres undefined)	.	2	.	-24	.
Cn1c(=O)c2c(ncn2CC(=O)N2CCN(c3ccc([N+](=O)[O-])cc3)CC2)n(C)c1=O	-4	0	-1	-2	0
O=C(Nc1ccccc1C(=O)O)c1cccc(NC(=O)c2ccco2)c1	.	9	.	22	.
CCCCc1ccc(NC(=S)NCCO)cc1	31*	1	13	-8	0
